Screens as filed in PubChem.
This is a sample that favours compounds with a hit; in the whole collection about 2.9% have one here.
DRD3 antagonist – blocks the human D3 dopamine receptor. hit rate 2.5% among 360,000. AID 652054. max response, negative = inhibition, %. D3R cells, DiscoveRx beta-arrestin luminescence, antagonist mode; hits give low values; in the data active = max response below about -50%; inconclusive = no clear call, values can overlap the other calls
Target sequence (P35462 whole entry, looked up): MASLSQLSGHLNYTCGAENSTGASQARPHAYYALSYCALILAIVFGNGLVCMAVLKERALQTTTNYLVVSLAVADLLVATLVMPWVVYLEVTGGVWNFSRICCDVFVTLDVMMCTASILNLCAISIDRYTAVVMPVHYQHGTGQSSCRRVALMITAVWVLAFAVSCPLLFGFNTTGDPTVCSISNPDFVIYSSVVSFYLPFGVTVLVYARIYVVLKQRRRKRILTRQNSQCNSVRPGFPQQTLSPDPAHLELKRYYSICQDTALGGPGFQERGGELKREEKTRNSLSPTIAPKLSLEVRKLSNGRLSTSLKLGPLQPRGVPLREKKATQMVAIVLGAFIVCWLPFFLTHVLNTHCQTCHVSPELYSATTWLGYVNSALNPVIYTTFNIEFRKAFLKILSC
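Cells expressing the human receptor were seeded at 1500 cells/well, incubated overnight at 37 degrees C in 5% CO2, then exposed to library compounds with dopamine controls for 90 minutes at 37 degrees C before luminescent detection.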
Integrin act MD – activates integrin-mediated alleviation for muscular dystrophy. alpha7betagal myoblasts, beta-gal FDG fluorescence, 48 h. Potency, µM (series often up to 38.3 µM), hits mostly activators. hit rate 0.064% among 350,000; active = well fitted activation curve with a large enough effect; inconclusive = small, poorly fitted or top-dose-only effect; inactive = no such curve, though single readings can be large or run the other way; also: nearly all actives have a fitted effect of over 60% in size
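alpha7betagal+/- myoblasts (passage 13, 250/well) treated 48 h at 37C with compounds at 1:260 dilution of DMSO stock. Lysed, then beta-galactosidase activity read as FDG fluorescence (ex 480/em 540) after 30 min, with pre-read for autofluorescence.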
D3 ag – agonists of human D3 dopamine receptor; D3R DiscoveRx beta-arrestin cells, luminescence, 90 min; max activation, %; hit rate 0.58% among 410,000; in the data active = max activation above about 30%
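Cells at 1500/well, incubated overnight, then treated with pinned compounds (dopamine as control) for 90 min at 37 degrees C. DiscoveRx reagent added for 30 - 60 minutes at room temperature; luminescence read.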
Large screens that a line does not name were inactive; ! = a repeat was not active.

COc1ccc(OC)c(C(C)NC(=O)c2ccc(Br)cc2)c1 (stereo not given)	none
CCN1C(=O)CC(N2CCN(c3ccc(OC)cc3)CC2)C1=O (stereo not given)	none
CCC(C)NC(=S)Nc1ccccc1OC (stereo not given)	none
COc1ccccc1-c1cc(C(F)(F)F)nc(S(C)(=O)=O)n1	DRD3 antagonist inconclusive
O=C(Nc1cccc(Cl)c1)NC1CC2CCC(C1)N2Cc1ccco1 (stereo not given)	DRD3 antagonist -66.7
CCCCNC(=O)C(NC(=O)c1cccnc1OC)C(=O)c1ccccc1 (stereo not given)	none (no result: Integrin act MD)
CCN(CC1CCCN(CCc2cccc(F)c2)C1)C(=O)c1ccc(CSC)o1 (stereo not given)	none
CCCN(C(=O)c1c(CC)noc1C)c1c(N)n(Cc2ccccc2)c(=O)[nH]c1=O	none
Cc1[nH]n(-c2ccc([N+](=O)[O-])cc2)c(=O)c1C=NCCN1CCN(C(=O)c2ccc(F)cc2)CC1	none
CSCCC(N=C1NS(=O)(=O)c2ccccc21)C(=O)NCc1ccccc1F (stereo not given)	none
CCOC(=O)CN(C(=O)CSc1nnc2c(n1)[nH]c1ccc(OC)cc12)c1ccc(F)cc1	DRD3 antagonist -65
Cc1nnc(SCC(=O)NC2CCCCC2)n1N	none
N#Cc1c(-c2ccccc2)nc(SCC(=O)Nc2ccccc2F)[nH]c1=O	none
O=C(N/C(=C/c1ccc(Cl)cc1)c1nc2ccccc2[nH]1)c1ccco1	none
CC(C)c1ccc(NC2(C#N)C(=O)Nc3ccccc32)cc1 (stereo not given)	DRD3 antagonist -53.5
COc1ccc(CC(C)N2CCN(c3cccc(C(F)(F)F)c3)CC2)cc1OC (stereo not given)	DRD3 antagonist -88
O=C(Nc1ccccc1N1CCCC1)c1cc(=O)[nH]c2ccccc12	none
COc1ccc(C(=O)Nc2ccccn2)cc1S(=O)(=O)N1CCOCC1	none
CCC(C(=O)NCCc1ccc(SC)cc1)n1nc(C)c2c(C)n(-c3ccc(C)cc3)nc2c1=O (stereo not given)	none (no result: DRD3 antagonist, Integrin act MD)
COc1cccc(C(=O)NCCCN2CCN(CCCNC(=O)c3cccc(OC)c3)CC2)c1	none
CC(C(=O)OCC(=O)N1CCN(c2ccccc2)CC1)N1C(=O)c2ccccc2C1=O (stereo not given)	none
Cc1nc2ccc(NS(=O)(=O)c3cccc([N+](=O)[O-])c3)cc2s1	D3 ag 35.9
Cc1cn([C@@H](CCCCN)C(=O)NCCCCCCCCCCC(=O)N2CCNCC2)nn1	none
C[C@H](CO)N1C[C@H](C)[C@@H](CN(C)C(=O)NC2CCCCC2)Oc2ccc(NC(=O)Nc3ccc(C(F)(F)F)cc3)cc2C1=O	D3 ag 54
O=C(Nc1ccc(NC(=O)c2cccs2)c(Cl)c1)c1cccs1	none
Cc1ccc(S(=O)(=O)N2CCCCC2)cc1NC(=O)Cn1ncc(Cl)c(Cl)c1=O	DRD3 antagonist -63.7
O=C1[C@H]2[C@@H](c3ccccc3)N[C@]3(CCCN(Cc4ccco4)C3=O)[C@H]2C(=O)N1Cc1ccccc1	DRD3 antagonist -56.0
CC(C(=O)Nc1nc(-c2ccc(F)cc2)cs1)N1C(=O)C2CC=CCC2C1=O (stereo not given)	none
O=C(Nc1cccc(Br)c1)c1ccc(CN2CCc3ccccc3C2)cc1	DRD3 antagonist -56
Cc1nc2cc(-c3ccc(Cl)cc3)nn2c(C)c1CCC(=O)N1CCN(c2ccccc2)CC1	none (no result: DRD3 antagonist, Integrin act MD)
N#Cc1c(NCCN)nc(NCc2ccccc2)c2c1CCN(Cc1ccccc1)C2	none
Cc1cccc(N2CCN(C(=O)CCS(=O)(=O)c3ccc4c(c3)CC(=O)N4C)CC2C)c1 (stereo not given)	none (no result: DRD3 antagonist, Integrin act MD)
O=c1c(N=Nc2ccc(O)cc2)c(-c2ccccc2)[nH]n1-c1ccc([N+](=O)[O-])cc1	DRD3 antagonist -70
CCC(C)(C(=O)NC1CCCC1)N(C(=O)c1ccccn1)c1ccccc1 (stereo not given)	none
COC(C[C@@H](O)C[C@@H](O)COCc1ccccc1)OC	none
Cc1ccc(S(=O)(=O)N2CCN(C(=O)CN3CCCSc4ccccc43)CC2)cc1	DRD3 antagonist -55.0
O=c1cc(CSc2ccccc2)[nH]c2ccccc12	Integrin act MD inconclusive
CCCc1nnc(NC(=O)c2nc(S(=O)(=O)Cc3cccc(C)c3)ncc2Cl)s1	DRD3 antagonist -68
CCCCc1c(-c2ccccc2OC)ncn1Cc1cccc(-c2ccccc2)c1	DRD3 antagonist -108.1 (no result: Integrin act MD)
CCC(=O)N1CCN=C1SCc1ccccc1Cl	none
CN1CCN(S(=O)(=O)c2cccc(C(=O)Nc3nc(-c4ccccc4)cs3)c2)CC1	DRD3 antagonist inconclusive
O=C(N/N=C1\CCCc2ccccc21)c1ccccc1[N+](=O)[O-]	none
CCC1CN(C(=O)N2CCC(C(=O)N3CCN(c4ccc(F)cc4)CC3)CC2)c2ccccc2O1 (stereo not given)	none (no result: DRD3 antagonist, Integrin act MD)
CCN1CCN(CCC2Oc3cc([N+](=O)[O-])ccc3NC2=O)CC1 (stereo not given)	none
O=C(c1cccs1)N1CCN(c2nnc(-c3ccccc3)c3ccccc23)CC1	none
CC(C)(C)c1ccc(C(=O)Nc2ccc(O)c3c(=O)cc(-c4ccccc4Cl)oc23)cc1	D3 ag 119
COc1ccccc1/C=N/NC(=O)COCC(=O)N/N=C/c1ccccc1OC	none
CN(C)c1ccc(C(c2nnnn2C(C)(C)C)N2CCN(C(=O)c3ccco3)CC2)cc1 (stereo not given)	none
CCCCN(C)CCCNC(=O)c1cc(=O)[nH]c2ccc(S(=O)(=O)N3CCCCC3C)cc12 (stereo not given)	none
Cc1ccc(S(=O)(=O)N2CN(Cc3ccco3)c3nc4ccccc4nc32)cc1	none
O=C1CCCCC(=O)[C@H](O)C[C@H](COCc2ccccc2)O1	D3 ag 91 (no result: Integrin act MD)
COc1ccc(N2C(=O)C3ON(C4SC(=S)N(C)C4(C)C)C(c4ccc([N+](=O)[O-])cc4)C3C2=O)cc1 (stereo not given)	DRD3 antagonist -65
O=C(CN1CCN(Cc2ccc(F)cc2)CC1)Nc1ccccc1F	none
O=c1c(-c2nc3ccccc3s2)cccn1Cc1ccc(Cl)cc1	D3 ag 56
COC(=O)c1cc(CN2CCN(c3ccccc3)CC2)ccc1O	DRD3 antagonist -56
C(=N\N1CCN(Cc2ccccc2)CC1)/c1cccs1	DRD3 antagonist -72.9
CN1CCN(C2CCCCCC2)CC1	none
CCCS(=O)(=O)NC(=O)C1(C)CCCN(C(=O)COc2ccc(Cl)cc2Cl)C1 (stereo not given)	none (no result: Integrin act MD)
CCOC(=O)c1c(NC(=O)C2=C(C)NC(=S)NC2c2ccc(C)cc2)sc(C)c1C (stereo not given)	DRD3 antagonist -52.6
O=C(CN1CCCCC1)Nc1cccc(Br)c1	DRD3 antagonist -63.2
C=C(C)Cn1c2ccc(NC(=O)CCc3cccc(Cl)c3)cc2c(=O)n1C	D3 ag 45.3 (no result: Integrin act MD)
CN1CC(=O)N(CC(=O)Nc2cccc(C#N)c2)c2ccccc2C1=O	none (no result: DRD3 antagonist, Integrin act MD)
Cc1cc(C)c(NC(=O)CSCc2c(C)noc2C)c(C)c1	none
Cc1cccc(OCC(=O)Nc2ccc3c(c2)nc(CN2CCCCC2)n3C)c1	DRD3 antagonist -92.5
O=C(NCCN1CCN(c2ccccc2)CC1)Nc1ccccc1Cl	DRD3 antagonist -83.0
Cc1cccc(Nc2nc(-c3ccccn3)cs2)n1	DRD3 antagonist -79
O=C(CCC(=O)c1cccs1)NNC(=O)c1ccccc1O	none
Cc1nn(CCC(=O)NCc2ccc(N(C)C)cc2)c(=O)c2nn(-c3ccccc3)c(C)c12	none
CC(=O)Nc1cccc(C(=O)OCC(=O)N(c2ccccc2)C2CCS(=O)(=O)C2)c1 (stereo not given)	none
